In PubChem BioAssay (NCATS):
Where “and” joins values, the source holds several entries; their conditions need not be identical. Equal entries are not always repeated. Inconclusive results are not listed. Calls of active or inactive are those of the source. Calls follow the shape of the dose curve; as a rule, active = well fitted cell-killing curve with a large enough effect; inconclusive = small, poorly fitted or top-dose-only effect, or effect the other way; inactive = no such curve, though single readings can be large or run the other way.

Test: Viability qHTS for spleen associated tyrosine kinase inhibitor (SYKi) naive MV4-11 cells (AID 1963823); also: nearly all actives have a fitted effect of over 40% in size
Conditions: MV4-11 AML viability, CellTiter-Glo luminescence, 72 h; series mostly up to 45 µM; viability (% of control): at the top concentration
Method in brief: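 SYK inhibitor-naive MV4-11 cells, 500 per well, exposed to compounds for 72 hr at 37 C, 5% CO2. Viability read as CellTiter-Glo luminescence after 10 min at room temperature.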
Potency is read from the fitted curve at half-maximal effect.

| Compound | viability (% of control) | Potency |
| --- | --- | --- |
| C[C@@H]1CC[C@]2(C(=O)O[C@@H]3O[C@H](CO[C@@H]4O[C@H](CO)[C@@H](O[C@@H]5O[C@@H](C)[C@H](O)[C@@H](O)[C@H]5O)[C@H](O)[C@H]4O)[C@@H](O)[C@H](O)[C@H]3O)CC[C@]3(C)C(=CCC4[C@@]5(C)C[C@@H](O)[C@H](O)[C@@](C)(CO)C5CC[C@]43C)C2[C@H]1C (stereo not given in full) | 87.5% [at 9.25 µM] (inactive) | – |
| C=C/C=C/[C@@H]1OC[C@H](/C=C/C=C/C)[C@H]1O | 82.4% [at 91.9 µM] (inactive) | – |
| Cc1ccc(NC(=O)N2CCN(c3nc(N)nc4sc(-c5cccnc5)nc34)CC2)cc1 | – | 0.013 µM (active) |
| C[C@H](NC(=O)CCc1nc2ccccc2c(=O)[nH]1)c1ccccc1 | 63.7% (inactive) | – |
| C=CC1(C)CC(O)C2(CCC3C(C)(C(=O)O)CCCC3(C)C2=O)C1 (stereo not given) | 53.4% (inactive) | – |
| CC#CCn1c(N2CCCC(N)C2)nc2c1c(=O)n(Cc1nc(C)c3ccccc3n1)c(=O)n2C (stereo not given) | 73.3% (inactive) | – |
| C=CC(C)(O)CC/C=C(\C)COC1O[C@H](CO)[C@@H](O)[C@H](O)[C@H]1O (stereo not given in full) | 77.9% (inactive) | – |
| NC1Nc2ccccc2C1(N)CC1NC(=O)C(Cc2ccccc2)NC(=O)C(Cc2ccccc2)NC1=O (stereo not given) | 62.1% [at 17.3 µM] (inactive) | – |
| CC(C(O)/C=C/C(C)(C)O)C1CCC2(C)C3C(=O)C=C4C(CCC(O)C4(C)C)C3(C)CCC12C (stereo not given) | 82.3% [at 17.3 µM] (inactive) | – |
| CC(=O)OC[C@]12[C@H](OC(C)=O)[C@H](OC(=O)c3ccccc3)[C@@H]3[C@@H](OC(C)=O)[C@]1(OC3(C)C)[C@H](C)C[C@H](OC(=O)c1ccccc1)[C@@H]2OC(=O)c1ccccc1 | 66.6% [at 17.3 µM] (inactive) | – |
| CC(C)=CC1C[C@](C)(O)[C@@H]2[C@H]3CCC4[C@@]5(C)CC[C@H](O[C@@H]6OC[C@H](O)[C@H](O[C@@H]7O[C@H](CO[C@@H]8O[C@H](CO)[C@@H](O)[C@H](O)[C@H]8O)[C@@H](O)[C@H](O)[C@H]7O)[C@H]6O[C@@H]6O[C@@H](C)[C@H](O)[C@@H](O)[C@H]6O)C(C)(C)[C@@H]5CC[C@@]4(C)[C@@]34CO[C@@]2(C4)O1 (stereo not given in full) | 74.2% [at 9.25 µM] (inactive) | – |
| COc1c2cc(c(O)c1OC)-c1cc(ccc1O)CCC(O)CCCC2 (stereo not given) | – | 12.8 µM (active) |
| C=C(C)[C@@H]1CCC2=CC(=O)C[C@@H](C)[C@]2(C)C1 | 88.9% [at 91.9 µM] (inactive) | – |
| CCC(C)C(C(=O)O)N1Cc2c(OCC=C(C)C)c(C)c(OC)c(C(=O)O)c2C1=O (stereo not given) | 88.6% [at 17.3 µM] (inactive) | – |
| NC(=O)c1ccc(F)c2c1C[C@@H](N(C1CCC1)C1CCC1)CO2 | 65.3% (inactive) | – |
| CC(O)(CC(=O)O)CC(=O)O[C@@H]1[C@@H](O)[C@H](OCCc2ccccc2)O[C@H](CO)[C@H]1O (stereo not given in full) | 84.9% [at 17.3 µM] (inactive) | – |
| CC(C)C(=O)O[C@@H]1[C@@H](O)[C@@H](O[C@H]2O[C@H](CO)[C@@H](O)[C@H](O)[C@H]2O)O[C@H](CO)[C@H]1O | 84.4% [at 17.3 µM] (inactive) | – |
| CC(O)/C=C/C1OC(=O)CC1Nc1ccc(C(=O)O)cc1 (stereo not given) | 84.7% (inactive) | – |
| Cn1sc(=O)n(Cc2ccccc2)c1=O | – | 2.59 µM (active) |
| C=C(COC(=O)CC(C)C)C1Cc2cc(C(C)=O)ccc2O1 (stereo not given) | 63.5% (inactive) | – |

| Compound | viability (% of control) | Potency |
| --- | --- | --- |
| COC(=O)C(CC1(O)c2ccccc2N2C(=O)C(C)(C)N(O)C21)n1cnc2ccccc2c1=O (stereo not given) | 68.9% [at 17.3 µM] (inactive) | – |
| C[C@@H]1CCC2C(C)(C)[C@H](O)[C@H](O)C[C@]2(C)[C@@]12Cc1c(O)cc3c(c1O2)CN(CCCC(=O)O)C3=O (stereo not given in full) | 73.3% [at 17.3 µM] (inactive) | – |
| COc1cc(C)c(C(=O)O[C@H]2[C@@H](OC(C)=O)[C@H](n3ccc(=O)[nH]c3=O)O[C@@H]2CO)c(OC)c1 | 79% [at 17.3 µM] (inactive) | – |
| CCC(=O)O[C@H]1C(C)(C)[C@H]([C@@H](O)C(=O)OC)[C@]2(C)C(=O)[C@@]1(O)[C@H]1O[C@]13C1CC(=O)O[C@@H](c4ccoc4)[C@]1(C)CCC32 (stereo not given in full) | 30.2% [at 17.3 µM] (inactive) | – |
| CC(C)(C)NC(=O)[C@H]1CC[C@H]2[C@@H]3CC[C@H]4NC(=O)CC[C@]4(C)[C@H]3CC[C@]12C | 59.3% (inactive) | – |
| CCN(CC)c1ccc2c(O)c(C=Nc3ccc(CC(=O)O)c(-c4c5c(nc6ccccc46)CCC(C(=O)NN)C5)c3)c(=O)oc2c1 (stereo not given) | – | 2.59 µM (active) |
| CCCc1cc(C)[nH]c(=O)c1CNC(=O)c1cc(-c2ccc(N3CCN(C(C)C)CC3)nc2)cc2c1cnn2C(C)C | – | 13 µM (active) and 5.9 µM (active) |
| C=C1/C(=C/C=C2\CCC[C@]3(C)[C@@H]([C@@H](C)OCCC(O)(CC)CC)CC[C@@H]23)C[C@@H](O)C[C@@H]1O | 7.66% (inactive) | – |
| Cc1cc(-c2nc(-c3ccc(OC(F)(F)F)cc3)no2)nn1Cc1ccnc(N2CCN(C3CC3)CC2)c1 | 20.4% (inactive) | – |
| Cc1cc2nc(NCCCO)n(CC(=O)c3cc(C(C)(C)C)c(O)c(C(C)(C)C)c3)c2cc1C | – | 8.2 µM (active) |
| Cc1ccc(-c2ncccn2)c(C(=O)N2C[C@H](COc3ccc(F)cn3)CC[C@H]2C)c1 | 42.1% (inactive) | – |
| O=C1NC(Cc2c[nH]c3ccccc23)C(=O)NC1Cc1cnc[nH]1 (stereo not given) | 68.3% (inactive) | – |
| COc1ccc(C(O[C@@H]2O[C@H](CO)[C@@H](O)[C@H](O)[C@H]2O)C(CO)Oc2ccc(/C=C/CO)cc2OC)cc1O (stereo not given in full) | 90% [at 17.3 µM] (inactive) | – |
| CCCC(=O)C1CCN(c2ncnc3c2CN(C(=O)c2ccc(-c4ccccc4)cc2)CC3)CC1 | – | 16.4 µM (active) |
| C[C@@H]1O[C@@H](O[C@H]2[C@H](O[C@H]3[C@H](O[C@H]4CC[C@@]5(CO)C(CC[C@]6(C)C5CC=C5C7CC(C)(C)C[C@@H](O)[C@]7(C)CC[C@]56C)C4(C)C)O[C@H](C(=O)O)[C@@H](O)[C@@H]3O)OC[C@@H](O)[C@@H]2O)[C@H](O)[C@H](O)[C@H]1O (stereo not given in full) | 63.5% [at 9.25 µM] (inactive) | – |
| C=C1C(OC(C)=O)CCC2(C)CCC(C(C)(C)O)CC12 (stereo not given) | 71.6% (inactive) | – |
| C[C@@H]1O[C@@H](O[C@H]2[C@H](O[C@H]3[C@H](O[C@H]4CC[C@@]5(C=O)C(CC[C@]6(C)C5CC=C5C7CC(C)(C)C[C@@H](O)[C@]7(C)CC[C@]56C)C4(C)C)O[C@H](C(=O)O)[C@@H](O)[C@@H]3O)OC[C@@H](O)[C@@H]2O)[C@H](O)[C@H](O)[C@H]1O (stereo not given in full) | 85.7% [at 9.25 µM] (inactive) | – |
| CC1CCC2(C(=O)OC3OC(COC4OC(CO)C(O)C(O)C4O)C(O)C(O)C3O)CCC3(C)C(=CCC4C5(C)CCC(O)C(C)(C(=O)O)C5CCC43C)C2C1(C)O (stereo not given) | 98.4% [at 9.25 µM] (inactive) | – |
| CC1(C(=O)O)CC[C@]2(C(=O)OC3OC(CO)C(O)C(O)C3O)CC[C@]3(C)C(=CCC4[C@@]5(C)CC[C@H](OC6OCC(O)C(O)C6OC6OC(CO)C(O)C(O)C6O)C(C)(C)C5CC[C@]43C)C2C1 (stereo not given in full) | 68.3% [at 9.25 µM] (inactive) | – |
| COC1=CC(=O)O[C@@H](/C=C/c2ccccc2)[C@@H]1O | 87.1% (inactive) | – |
